# Laboratory results taken from the supplement of paper PMC8728848.
# Many of the other results were omitted from the sample, so the strongest signals are more common in it than they were.
# Legend:
# Assay in all cases: glycan array binding signal (z-score within array); higher = stronger binding
# Settings in all cases: glycan notation: IUPAC condensed, linker removed
# [1] = molecular target: Fuc(a1-2)[Gal(a1-3)]Gal(b1-4)GlcNAc(b1-3)Gal(b1-4)Glc
# Method in brief: (§1)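 The binding signal is a Z-score computed within each array. Data were drawn from 3228 arrays in the Consortium for Functional Glycomics database, restricted to those with a known protein sequence. Scores were averaged over arrays of the same protein sequence at different concentrations or buffers, and over linkers, and negative values can be taken as non-binding.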
# [2] = molecular target: Fuc(a1-3)[Gal(b1-4)]GlcNAc(b1-3)Gal(b1-4)Glc
# Method in brief: as §1
# Gal(b1-4)Glc = molecular target: Gal(b1-4)Glc
# Method in brief: as §1
# [3] = molecular target: Gal(b1-4)GlcNAc(b1-2)Man(a1-3)[Gal(b1-4)GlcNAc(b1-2)Man(a1-6)]Man(b1-4)GlcNAc(b1-4)[Fuc(a1-6)]GlcNAc
# Method in brief: as §1
# [4] = molecular target: Gal(b1-4)GlcNAc(b1-2)Man(a1-3)[Gal(b1-4)GlcNAc(b1-2)Man(a1-6)][GlcNAc(b1-4)]Man(b1-4)GlcNAc(b1-4)[Fuc(a1-6)]GlcNAc
# Method in brief: as §1
# Glc(a1-4)Glc = molecular target: Glc(a1-4)Glc
# Method in brief: as §1
# [5] = molecular target: Glc(a1-6)Glc(a1-4)Glc(a1-4)Glc
# Method in brief: as §1
# [6] = molecular target: Glc(a1-6)Glc(a1-6)Glc(a1-6)Glc(a1-6)Glc(a1-6)Glc(a1-6)Glc(a1-6)Glc
# Method in brief: as §1
# [7] = molecular target: GlcA(b1-3)Gal(b1-4)GlcNAc(b1-3)Gal(b1-4)Glc
# Method in brief: as §1
# [8] = molecular target: GlcNAc(a1-4)Gal(b1-3)[Fuc(a1-2)]Gal
# Method in brief: as §1
# [9] = molecular target: GlcNAc(b1-2)[GlcNAc(b1-4)]Man(a1-3)[GlcNAc(b1-2)[GlcNAc(b1-4)][GlcNAc(b1-6)]Man(a1-6)][GlcNAc(b1-4)]Man(b1-4)GlcNAc(b1-4)GlcNAc
# Method in brief: as §1
# [10] = molecular target: GlcNAc(b1-4)GlcNAc(b1-4)GlcNAc
# Method in brief: as §1
# [11] = molecular target: HexA(a1-3)GalNAc4S(b1-4)IdoA(a1-3)GalNAc4S(b1-4)IdoA(a1-3)GalNAc4S(b1-4)IdoA(a1-3)GalNAc4S(b1-4)IdoA(a1-3)GalNAc4S(b1-4)IdoA(a1-3)GalNAc4S(b1-4)IdoA(a1-3)GalNAc4S
# Method in brief: as §1
# [12] = molecular target: Man(a1-2)Man(a1-3)[Man(a1-2)Man(a1-6)[Man(a1-3)]Man(a1-6)]Man(b1-4)GlcNAc(b1-4)GlcNAc
# Method in brief: as §1
# [13] = molecular target: Man(a1-2)Man(a1-3)[Man(a1-3)[Man(a1-6)]Man(a1-6)]Man(b1-4)GlcNAc(b1-4)GlcNAc
# Method in brief: as §1
# [14] = molecular target: Man(a1-3)[Man(a1-6)]Man(a1-6)[Man(a1-3)]Man
# Method in brief: as §1
# [15] = molecular target: Neu4Ac5Ac(a2-3)Gal(b1-4)Glc
# Method in brief: as §1
# [16] = molecular target: Neu5Ac(a2-3)Gal(b1-4)[Fuc(a1-3)]GlcNAc6S(b1-3)Gal(b1-4)Glc
# Method in brief: as §1
# [17] = molecular target: Neu5Ac(a2-6)Gal(b1-3)GlcNAc(b1-3)[Fuc(a1-3)[Gal(b1-4)]GlcNAc(b1-6)]Gal(b1-4)Glc
# Method in brief: as §1
# Neu5Ac(a2-6)Gal(b1-4)Glc = molecular target: Neu5Ac(a2-6)Gal(b1-4)Glc
# Method in brief: as §1
# [18] = molecular target: Neu5Ac(a2-8)Neu5Ac(a2-3)Gal(b1-3)GalNAc(b1-4)[Neu5Ac(a2-3)]Gal(b1-4)Glc
# Method in brief: as §1
# [19] = molecular target: Neu5Ac(a2-8)Neu5Ac(a2-8)Neu5Ac(a2-8)Neu5Ac(a2-8)Neu5Ac
# Method in brief: as §1
# [20] = molecular target: Xyl(a1-6)Glc(b1-4)[Xyl(a1-6)]Glc(b1-4)[Xyl(a1-6)]Glc(b1-4)Glc
# Method in brief: as §1
# [21] = molecular target: Fuc(a1-2)[Gal(a1-3)]Gal(b1-4)GlcNAc(b1-3)GalNAc
# Method in brief: as §1
# [22] = molecular target: Gal(a1-3)Gal(b1-3)GlcNAc(b1-3)GalNAc
# Method in brief: as §1
# Gal(a1-4)Gal(b1-4)Glc = molecular target: Gal(a1-4)Gal(b1-4)Glc
# Method in brief: as §1
# Gal(a1-6)Glc = molecular target: Gal(a1-6)Glc
# Method in brief: as §1
# [23] = molecular target: Gal(b1-3)GlcNAc(a1-6)Gal(b1-4)GlcNAc
# Method in brief: as §1
# [24] = molecular target: Gal(b1-3)GlcNAc(b1-2)Man(a1-3)[Gal(b1-3)GlcNAc(b1-2)Man(a1-6)]Man(b1-4)GlcNAc(b1-4)GlcNAc
# Method in brief: as §1
# [25] = molecular target: Gal(b1-3)GlcNAc(b1-3)GalNAc
# Method in brief: as §1
# [26] = molecular target: Gal(b1-3)[Fuc(a1-4)]GlcNAc(b1-3)Gal(b1-4)[Fuc(a1-3)]GlcNAc
# Method in brief: as §1
# [27] = molecular target: Gal(b1-3)[GlcNAc(b1-6)]GalNAc
# Method in brief: as §1
# [28] = molecular target: Gal(b1-4)GlcNAc(b1-2)Man(a1-3)Man(b1-4)GlcNAc(b1-4)GlcNAc
# Method in brief: as §1
# [29] = molecular target: Gal(b1-4)GlcNAc(b1-2)Man(a1-3)[Gal(b1-4)GlcNAc(b1-2)Man(a1-6)]Man(b1-4)GlcNAc(b1-4)GlcNAc
# Method in brief: as §1
# [30] = molecular target: Gal(b1-4)GlcNAc(b1-2)Man(a1-3)[Gal(b1-4)GlcNAc(b1-2)][GlcNAc(b1-4)]Man(b1-4)GlcNAc(b1-4)GlcNAc
# Method in brief: as §1
# [31] = molecular target: Gal(b1-4)GlcNAc(b1-2)Man(a1-3)[GlcNAc(b1-2)Man(a1-6)]Man(b1-4)GlcNAc(b1-4)GlcNAc
# Method in brief: as §1
# [32] = molecular target: Gal(b1-4)GlcNAc(b1-2)Man(a1-3)[Man(a1-6)]Man(b1-4)GlcNAc(b1-4)GlcNAc
# Method in brief: as §1
# Gal3S6S(b1-4)GlcNAc6S = molecular target: Gal3S6S(b1-4)GlcNAc6S
# Method in brief: as §1
# Gal6S(b1-4)GlcNAc = molecular target: Gal6S(b1-4)GlcNAc
# Method in brief: as §1
# GalNAc(b1-6)GalNAc = molecular target: GalNAc(b1-6)GalNAc
# Method in brief: as §1
# Glc(a1-6)Glc(a1-6)Glc = molecular target: Glc(a1-6)Glc(a1-6)Glc
# Method in brief: as §1
# GlcA(b1-3)Gal = molecular target: GlcA(b1-3)Gal
# Method in brief: as §1
# GlcNAc(b1-3)Gal = molecular target: GlcNAc(b1-3)Gal
# Method in brief: as §1
# GlcNAc(b1-4)GlcNAc = molecular target: GlcNAc(b1-4)GlcNAc
# Method in brief: as §1
# [33] = molecular target: GlcNAc6S(b1-3)Gal(b1-4)GlcNAc
# Method in brief: as §1
# [34] = molecular target: Man(a1-2)Man(a1-2)Man(a1-6)[Man(a1-3)]Man
# Method in brief: as §1
# [35] = molecular target: Man(a1-2)Man(a1-3)[Man(a1-2)Man(a1-6)]Man(a1-6)[Man(a1-2)Man(a1-2)Man(a1-3)]Man
# Method in brief: as §1
# Man(b1-4)GlcNAc = molecular target: Man(b1-4)GlcNAc
# Method in brief: as §1
# Neu5Ac(a2-3)GalNAc = molecular target: Neu5Ac(a2-3)GalNAc
# Method in brief: as §1
# [36] = molecular target: Neu5Ac(a2-6)Gal(b1-4)GlcNAc(b1-2)Man(a1-3)[Man(a1-6)]Man(b1-4)GlcNAc(b1-4)GlcNAc
# Method in brief: as §1
# [37] = molecular target: Neu5Ac(a2-6)Gal(b1-4)GlcNAc(b1-2)Man(a1-6)[Gal(b1-4)GlcNAc(b1-2)Man(a1-3)]Man(b1-4)GlcNAc(b1-4)GlcNAc
# Method in brief: as §1
# [38] = molecular target: Neu5Ac(a2-6)Gal(b1-4)GlcNAc(b1-2)Man(a1-6)[GlcNAc(b1-2)Man(a1-3)]Man(b1-4)GlcNAc(b1-4)GlcNAc
# Method in brief: as §1
binder,measurement,setting,value
"CLECSF8 (Mus musculus), Q9Z2H6 (protein) HYFLRWTRGSVVKLSDYHTRVTCIREEPQPGATGGTWTCCPVSWRAFQSNCYFPLNDNQTWHESERNCSGMSSHLVTINTEAEQNFVTQLLDKRFSYFLGLADENVEGQWQWVDKTPFNPHTVFWEKGESNDFMEEDCVVLVHVHEKWVWNDFPCHFEVRRICKLPGITFNWKPSK",glycan array binding signal (z-score),[1],-0.424
same,glycan array binding signal (z-score),[2],-0.424
same,glycan array binding signal (z-score),Gal(b1-4)Glc,-0.424
same,glycan array binding signal (z-score),[3],-0.424
same,glycan array binding signal (z-score),[4],-0.424
same,glycan array binding signal (z-score),Glc(a1-4)Glc,0.06
same,glycan array binding signal (z-score),[5],3.29
same,glycan array binding signal (z-score),[6],1.5
same,glycan array binding signal (z-score),[7],3.5
same,glycan array binding signal (z-score),[8],-0.424
same,glycan array binding signal (z-score),[9],-0.424
same,glycan array binding signal (z-score),[10],1.74
same,glycan array binding signal (z-score),[11],0.136
same,glycan array binding signal (z-score),[12],-0.424
same,glycan array binding signal (z-score),[13],-0.424
same,glycan array binding signal (z-score),[14],4.16
same,glycan array binding signal (z-score),[15],0.312
same,glycan array binding signal (z-score),[16],-0.424
same,glycan array binding signal (z-score),[17],-0.424
same,glycan array binding signal (z-score),Neu5Ac(a2-6)Gal(b1-4)Glc,-0.424
same,glycan array binding signal (z-score),[18],9.51
same,glycan array binding signal (z-score),[19],1.77
same,glycan array binding signal (z-score),[20],3.32
"ASAL (Allium sativum), P83886 (protein) MGRTTSSPKAMMRIATVAAILTILASTCMARNVLTNGEGLYAGQSLDVEQYKFIMQDDCNLVLYEYSTPIWASNTGVTGKNGCRAVMQRDGNFVVYDVNGRPVWASNSVRGNGNYILVLQKDRNVVIYGSDIWSTGTYRRSVGGAVVMAMNGTVDGGSVIGPVVVNQNVTAAIRKVGTGAA",glycan array binding signal (z-score),[21],-0.201
same,glycan array binding signal (z-score),[22],-0.206
same,glycan array binding signal (z-score),Gal(a1-4)Gal(b1-4)Glc,-0.282
same,glycan array binding signal (z-score),Gal(a1-6)Glc,-0.285
same,glycan array binding signal (z-score),[23],-0.252
same,glycan array binding signal (z-score),[24],-0.113
same,glycan array binding signal (z-score),[25],-0.178
same,glycan array binding signal (z-score),[26],-0.218
same,glycan array binding signal (z-score),[27],-0.267
same,glycan array binding signal (z-score),[28],6.55
same,glycan array binding signal (z-score),[29],5.54
same,glycan array binding signal (z-score),[3],7.04
same,glycan array binding signal (z-score),[30],-0.228
same,glycan array binding signal (z-score),[31],5.91
same,glycan array binding signal (z-score),[32],7.21
same,glycan array binding signal (z-score),Gal3S6S(b1-4)GlcNAc6S,-0.238
same,glycan array binding signal (z-score),Gal6S(b1-4)GlcNAc,-0.193
same,glycan array binding signal (z-score),GalNAc(b1-6)GalNAc,-0.24
same,glycan array binding signal (z-score),Glc(a1-6)Glc(a1-6)Glc,-0.234
same,glycan array binding signal (z-score),GlcA(b1-3)Gal,5.39
same,glycan array binding signal (z-score),GlcNAc(b1-3)Gal,-0.3
same,glycan array binding signal (z-score),GlcNAc(b1-4)GlcNAc,-0.252
same,glycan array binding signal (z-score),[33],-0.065
same,glycan array binding signal (z-score),[34],2.53
same,glycan array binding signal (z-score),[35],4.09
same,glycan array binding signal (z-score),Man(b1-4)GlcNAc,-0.236
same,glycan array binding signal (z-score),Neu5Ac(a2-3)GalNAc,-0.276
same,glycan array binding signal (z-score),[36],0.085
same,glycan array binding signal (z-score),[37],4.59
same,glycan array binding signal (z-score),[38],5.01
